Assay results taken from ChEMBL document CHEMBL3988442, “University of Dundee, Small-Polar-MMV Screening Library” (2021).
In all, about 48,000 compounds went through this assay and about 13,000 (27%) showed an effect of 50% or more. Some of the results follow.

Tested on: Wolbachia pipientis
Experiment: Anti-Wolbachia Cell-Based Screen
Assay type: functional
Design: scale not given: in the data most compounds retested in dose-response had high values
Conditions: 5 µM

Row | Compound | Percent Effect [%]
1 | CC(CNC(=O)c1cc(Cn2cnc3ccccc32)[nH]n1)N1CCCC1 (stereo unspecified) | 2.077
2 | CSc1nnc(CC2CCN(C(=O)CCc3cccnc3)CC2)n1C | -9.622
3 | CC(C)Nc1cccc(CNC(=O)N2CCC[C@@H]2CO)c1 | -12.14
4 | Cc1csc(CNC(=O)NC2CCN(c3ncccn3)CC2)n1 | 3.023
5 | O=C(c1ccccn1)N1CCC(Oc2ncccc2Cl)CC1 | 6.011
6 | OC[C@H]1CCN(Cc2ccc3ccccc3n2)C[C@@H]1O | -11.71
7 | CN(Cc1cnn(C)c1)C(=O)c1ccc(=O)n(Cc2ccccc2)n1 | 97
8 | CCN(CC)C1CCN(C(=O)Nc2cc(F)c(OC)c(F)c2)C1 (stereo unspecified) | -0.1207
9 | Cc1ocnc1C(=O)N1CCN(C(=O)CC(C)C)[C@@H]2CS(=O)(=O)C[C@@H]21 | -7.127
10 | CCN(C)S(=O)(=O)NCC1(c2ccccc2Br)CC1 | 2.269
11 | Cc1ccc2nc(C3CCCN(Cc4ccccc4)C3)nc(O)c2c1 (stereo unspecified) | 104.3
12 | CCN1CCN(CCC(=O)NC2CC(c3cccc(Cl)c3)C2)CC1 (stereo unspecified) | -7.949
13 | COc1ccccc1N1CCN(C(=O)Cn2nccc2C)CC1(C)C | 4.467
14 | COc1c(CNCc2ccc(CN3CCOCC3)cc2)c(C)nn1C | -11.29
15 | O=C(CCc1ccsc1)N(Cc1ccccn1)C1CC1 | 0.03996
16 | CN(C)S(=O)(=O)N1C[C@@H]2CC[C@H](C1)N(Cc1cccc(C#N)c1)C2 | -14.1

Row | Compound | Percent Effect [%]
17 | Cc1csc2c(N3CCC(NCCCC4CCOC4)CC3)ncnc12 (stereo unspecified) | 7.139
18 | CC(C)c1ccc(C(C)NC(=O)N2CCC(n3cncn3)CC2)cc1 (stereo unspecified) | -4.399
19 | CSCC(=O)N(C)Cc1noc(-c2ccccc2)n1 | 108.1
20 | O=C(c1cscn1)N1CC[C@@H]2[C@@H]1CCN2c1ccccn1 | -2.894
21 | O=C1NCC(c2ccc(F)cc2)Cc2[nH]c(CCN3CCCC3)nc21 (stereo unspecified) | 95.37
22 | CC(C)CN1CC(c2nc(-c3ccc(F)cc3)c[nH]2)CC1=O (stereo unspecified) | -3.521
23 | CCN1CCC(CNC(=O)C(c2ccccc2F)N(C)C)(N(C)C)CC1 (stereo unspecified) | 4.874
24 | CN(Cc1ccnc2ccccc12)C1CCS(=O)(=O)C1.O=C(O)CC(O)(CC(=O)O)C(=O)O (stereo unspecified) | 102.4
25 | O=C(Nc1ccc2c(c1)OCO2)N1CCN(CCc2ccccc2)CC1 | 10.38
26 | Cc1ccc(C(=O)NC2CC2)c(-n2cnnn2)c1C | 120.6
27 | Cn1ncc(C(=O)O)c1C(=O)Nc1nc2ccc(Br)cc2s1 | 84.26
28 | CS(=O)(=O)CCCSCc1ccc(Br)c(F)c1 | -6.245
29 | Cc1nnsc1C(=O)N1CCCC(c2nccn2Cc2cscn2)C1 (stereo unspecified) | 19.06
30 | CCC(=O)N1CCCC1c1nc(N(C)C)ncc1-c1ccc(Cl)cc1 (stereo unspecified) | 84.51
31 | CC(C)N1CCOCC2(CCN(c3cnccn3)CC2)C1.O=C(O)C(F)(F)F | -21.42
